Sampled rows, rich in hits. Any-hit rate of the full collection: about 0.51%.
FMDV antiviral = shows antiviral activity against foot and mouth disease virus; FMDV antiviral cell assay, firefly luciferase signal; Potency, µM (highest dose often 57.5 µM), hits mostly inhibitors; AID 1745856; 0.23% of 120,000 active; further: nearly all actives have a fitted effect of over 60% in size
FMDV RLuc = shows antiviral activity in FMDV Renilla assay. FMDV replicon cells, Renilla luciferase signal. Potency, µM (highest dose often 57.5 µM), hits mostly inhibitors. 0.32% of 120,000 active. AID 1745857; further: nearly all actives have a fitted effect of over 55% in size
Of the large screens only hits and unclear results are named; the others gave an inactive call; ! = not confirmed by another sample. The call rests on the fitted dose curve.

Cc1cc(C)nc(NS(=O)(=O)c2ccc(NC(=O)c3nc(SC(C)C)ncc3Cl)cc2)n1	FMDV RLuc 11µM
CCc1ccc(C(=O)CSC(=S)N(C)C)cc1	none
Cc1ccc(Cl)cc1-n1ncc2c(NC3CCCCCC3)ncnc21	FMDV antiviral inconclusive, FMDV RLuc 25.1µM!
O[C@@H](COc1cccc2ncccc12)CN1CCN(C2c3ccccc3[C@@H]3[C@H](c4ccccc42)C3(F)F)CC1 (some centres not stated)	FMDV RLuc 25.1µM
Cc1cccc(Nc2nc(C(=O)N3CCC(C)CC3)cs2)c1	FMDV antiviral 25.1µM, FMDV RLuc 12.6µM
O=C1C(=C(c2ccccc2)c2ccccc2)C(Cl)C(Cl)(Cl)c2ccccc21 (configuration not stated)	FMDV antiviral inconclusive, FMDV RLuc 11.2µM
CCN(CC)S(=O)(=O)NCc1ccnc(N2CCN(c3ccc(F)cc3)CC2)c1	FMDV antiviral inconclusive, FMDV RLuc 10µM
CN1CCN(c2ccc(NC(=O)c3cnc4ccccc4n3)cc2)CC1	none
O=[N+]([O-])c1ccc(NC(c2ccccc2)c2ccccn2)c2ccncc12 (configuration not stated)	none
CCCCCCn1c(COc2ccccc2F)nnc1SCc1ccc(C(C)(C)C)cc1	none
C[C@@H]1O[C@@H](O[C@@H]2C=C3CC[C@@H]4[C@H](CC[C@]5(C)[C@@H](c6ccc(=O)oc6)CC[C@]45O)[C@@]3(C)CC2)[C@H](O)[C@H](O)[C@H]1O	none
COc1ccc2c(c1)c(C(C)=O)c(C)n2CCc1ccccc1	FMDV antiviral inconclusive, FMDV RLuc 11.2µM
Cc1ccccc1C(C)NC(=O)CN1CCN(c2ccc([N+](=O)[O-])c3cnccc23)CC1 (configuration not stated)	none
COc1ccc(CCNc2oc(COc3cccc(C)c3)nc2C#N)cc1OC	none
O=C(CCc1ccccc1)NC1CCN(c2ccccc2S(=O)(=O)C(F)(F)F)CC1	FMDV RLuc inconclusive
COc1cccc(CN(C)CC(=O)NC(=O)NC2CCCC2)c1OC	none
Cc1nc(C(C)(C)C)nc2sc(C(=O)N(C)C)c(C)c12	none
COc1cc(C2CC(=O)Nc3c2sc(C(=O)O)c3-c2ccc(F)cc2)cc(OC)c1OC (configuration not stated)	none
O=C(Nc1ccc(F)c(Cl)c1)c1ccc(-c2ccccc2)cc1	none
Cc1nc(C)c(-c2ccc(SCC(=O)Nc3ccc(C)c(F)c3)nn2)s1	none
COC(=O)c1ccc(CO/N=C/c2ccc(OCc3ccc(Cl)cc3)c(OC)c2)cc1	none
CCOc1cc2c(cc1OCC)C(c1ccc(OC)cc1)N(c1ccc(C(=O)OC)cc1)C(=O)C2 (configuration not stated)	none
O=C(NCc1ccccn1)c1ccc(C2CCCCC2)cc1	none
O=C(Nc1ccccc1Br)C1=C(c2ccccc2)S(=O)(=O)CCO1	FMDV RLuc inconclusive
CCCCOc1ccc(C(=O)NCCc2csc(-c3ccc(OC)cc3)n2)cc1	FMDV antiviral 12.6µM, FMDV RLuc 11.2µM
COc1ccc(-c2cc(C(F)(F)F)nc(NCc3ccccc3)n2)cc1	FMDV antiviral inconclusive, FMDV RLuc 4µM
CCn1cc(C(=O)Cn2c(C)nc3ccccc32)c2ccccc21	FMDV antiviral inconclusive, FMDV RLuc 8.91µM
O=C(CN1CCN(CC(=O)NC2CCCCC2)CC1)Nc1ccc(Cl)c(C(F)(F)F)c1	none
CCOc1ccc(-c2nnc(SCC(=O)Oc3ccccc3)o2)cc1	FMDV antiviral 3.5µM
O=C(O)c1cccc(NC(=S)N/N=C/c2ccc([N+](=O)[O-])cc2)c1	FMDV antiviral 2µM
CCc1ccc2oc(C(=O)Nc3ccc(S(=O)(=O)N(C)c4ccccc4)cc3)cc(=O)c2c1	none
CCc1c(C)sc(NC(=O)c2c(F)c(F)c(F)c(F)c2F)c1C#N	none
CC(C)c1ccc(NC(=O)c2ccc(F)c(S(=O)(=O)N3CCc4ccccc43)c2)cc1	FMDV antiviral inconclusive
COc1ccc(F)c(CNCCc2c(C)[nH]c3ccc(OC)cc23)c1	none
COc1ccc(-c2cnc(NC(=O)NCCc3ccccc3)n2C)cc1	none
COc1ccc(NC(=O)c2c(NCc3cccs3)sc3c2CCCCC3)c(OC)c1	none
O=C(CCCCn1c(=O)[nH]c2ccsc2c1=O)N1CCN(c2cccc(C(F)(F)F)c2)CC1	FMDV antiviral inconclusive
CCS(=O)(=O)c1ncc(Cl)c(C(=O)Nc2c(C(=O)Nc3cccc(C)c3)oc3ccccc23)n1	none
CCCn1nc(C(=O)Nc2ccc(F)c(Cl)c2)c2ccccc2c1=O	none
COc1ccc(-c2nc3cc(NC(=O)c4ccc(OC)c(OC)c4)ccc3o2)cc1	none
CCCc1noc(CCC(=O)Nc2ccccn2)n1	none
O=C(CCCc1c[nH]c2ccccc12)Nc1cccc2cnccc12	FMDV antiviral inconclusive, FMDV RLuc 11.2µM
Cc1cc(C)cc(Nc2cc(C)nc3nncn23)c1	none
Cc1ccc(CNc2c(C)c(C)nc3nncn23)cc1	FMDV antiviral 2.24µM, FMDV RLuc 2µM
Cc1ccc(OCn2ccc(C(=O)NCc3c(C)nn(C)c3C)n2)c(C)c1	FMDV antiviral 13µM, FMDV RLuc 10µM
Cc1cccc(C(=O)N2CCN(Cc3ccc(-c4cccc(F)c4)s3)CC2)n1	FMDV antiviral 10µM, FMDV RLuc inconclusive
O=S(=O)(Nc1ccc(Br)cc1F)c1ccc(-c2cnc(C3CC3)o2)cc1	none
COCCNc1nc2c(c(=O)n(Cc3ccc(F)cc3)c(=O)n2C)n1C	none
Cc1nc2cc(-c3ccccc3)nn2c(C)c1CCC(=O)NCCc1ccccc1	FMDV antiviral inconclusive
CCc1c(C)nc2nncn2c1NCc1ccc(OC)cc1	none
COCCN(CCOC)C(=O)C(C)(C)c1ccccc1	none
COc1ccc2sc(N(Cc3cccnc3)C(=O)c3cccs3)nc2c1	FMDV antiviral inconclusive, FMDV RLuc 3.16µM
CCCN(CCC)S(=O)(=O)NCc1ccnc(N2CCN(c3ccc(F)cc3)CC2)c1	none
CCOC(=O)c1ccc(NS(=O)(=O)c2cc(Br)cc3c2N(C(C)=O)C(C)C3)cc1 (configuration not stated)	FMDV antiviral 20µM
O=C(NCc1cccc(C(F)(F)F)c1)c1ccccc1OC(F)F	none
CSc1ccc(/C=C2/N=C(c3cccc4ccccc34)OC2=O)cc1	none
Cn1c(=O)c2c(nc(Cl)n2CC(=O)c2ccc(C(C)(C)C)cc2)n(C)c1=O	FMDV antiviral inconclusive, FMDV RLuc 11.2µM
Fc1ccc(F)c(-c2cn3nc(C45CC6CC(CC(C6)C4)C5)sc3n2)c1	FMDV antiviral inconclusive
O=C(CN1CCCC1C(=O)Nc1ccc(Cl)cc1Cl)Nc1ccc(F)cc1F (configuration not stated)	none
Cc1nc(/C=C/c2ccc(Cl)cc2)sc1C(=O)O	FMDV antiviral 0.89µM
COc1ccc(C(C)=O)cc1COc1ccccc1C#N	none
Cn1c(=O)c2c(nc(NCCO)n2Cc2cccc(C(F)(F)F)c2)n(C)c1=O	FMDV antiviral inconclusive, FMDV RLuc 10µM
Cc1ccccc1CSC1=NS(=O)(=O)c2ccccc2N1Cc1ccccc1	none
COc1ccc(OC(=O)CSc2nnc(-c3ccc(F)cc3)o2)cc1	none
Cc1ccc(OC(=O)C(c2ccccc2)c2ccccc2)cc1	none
CCc1nnc(Cn2cc(S(=O)(=O)N(C)C)ccc2=O)o1	none
O=C(O)c1c[nH]c2ccc(Br)cc12	none
